Laboratory results reported in PubChem BioAssay AID540276 (National Center for Advancing Translational Sciences (NCATS), 2011).
The campaign covered roughly 300,000 compounds. About 5,400 (1.8%) were called active. Roughly 28% stayed inconclusive and do not appear here. Calls follow the shape of the full dose curve; tested in HEK293 cells. This excerpt belongs to a sample that is enriched for actives.

Assay: qHTS for inhibitors of binding or entry into cells for Marburg Virus
Conditions: Marburg virus pseudotyped entry inhibition, cell reporter; series mostly up to 37.8 µM; activity change, negative = inhibition: at the top concentration
% is scaled to controls: 0 for no effect and ±100 for the full control effect; potency is read from the fitted curve at half-maximal effect.

Compound | activity change, negative = inhibition | Potency
COC1=CC(=O)OC(c2ccc(OC)cc2)C1 (stereo unspecified) |  | inactive
CN(C)c1ccc(CSc2ccccc2)cc1 | 5.47% (inactive) | 
COc1ccc(N2CCN(CCNC(=O)Nc3cc(Cl)ccc3Cl)CC2)cc1 | 11.4% [at 46.1 µM] (inactive) | 
COCCn1nnnc1C(c1cc2ccc(OC)cc2[nH]c1=O)N1CCc2ccccc2C1 (stereo unspecified) | -18.3% (inactive) | 
CCc1ccc(NC(=O)CN2C(=O)C(c3ccccc3)=NC23CCCCCC3)cc1 | -30.3% [at 46.1 µM] (inactive) | 
O=C(N/N=C/C=C/c1ccco1)c1cccs1 | 12.6% [at 46.1 µM] (inactive) | 
COCCn1c(C)cc(C2=NNC(=Nc3ccc(F)cc3)SC2)c1C | -22.1% (inactive) | 
O=C1c2ccccc2C(=O)N1CCCCCCN1C(=O)c2ccccc2C1=O | 11.3% [at 46.1 µM] (inactive) | 
CN(C)c1ccc(CNC23CN4CN(CN(C4)C2)C3)cc1 | 5.15% [at 46.1 µM] (inactive) | 
Cn1c(CCNS(=O)(=O)c2ccc(F)cc2)nnc1SCc1cccnc1 | -1.17% [at 46.1 µM] (inactive) | 
CC(C)(C)S(=O)(=O)c1ccccc1-c1noc(-c2ccccc2)c1C(N)=O | 3.72% [at 46.1 µM] (inactive) | 
CC(=O)NC1(c2ccc(F)cc2)CCN(C(=O)c2c(F)cccc2F)CC1 | 28% (inactive) | 
C/C(=N\Nc1ccccc1)c1cccs1 | 7.15% [at 46.1 µM] (inactive) | 
O=C(Nc1c[nH]c(=O)[nH]c1=O)OCc1ccccc1 | 27.8% [at 46.1 µM] (inactive) | 
Cc1cc(=O)oc2c(C)c(OC(C)C(=O)NC3CCN(Cc4ccccc4)CC3)ccc12 (stereo unspecified) | -7.42% [at 46.1 µM] (inactive) | 
O=C(CNC(=O)C1COc2ccccc2O1)N/N=C/c1cc(Br)c(O)c(Br)c1 (stereo unspecified) | -3.34% [at 46.1 µM] (inactive) | 
O=C(Cn1ccc2cc(S(=O)(=O)N3CCCC3)ccc21)NCc1ccccc1 | -13.9% [at 46.1 µM] (inactive) | 
C#CCOCCOCCOCCNc1nc(N2CCN(C(=O)Cn3cc(CCO)nn3)CC2)nc(N2CCN(C(=O)Cn3cc(CCCN=C(N)N)nn3)CC2)n1 | -4.16% (inactive) | 
CC1CCN(C(=O)c2ccc3c(=O)n4c(nc3c2)CCCCC4)CC1 | 3.95% [at 46.1 µM] (inactive) | 
Cc1ccc(Br)c(NS(=O)(=O)c2cccc(C(=O)N3CCNC(=O)C3)c2)c1 | -6.8% (inactive) | 
CC(C)Cn1c(SCC(=O)Nc2ccc(Cl)cc2F)nc(O)cc1=O | 21% (inactive) | 
COc1ccc(NS(=O)(=O)c2ccc(C)c(C(=O)NCC(c3cccs3)N3CCOCC3)c2)cc1 (stereo unspecified) | 17.2% (inactive) | 

Compound | activity change, negative = inhibition | Potency
Cc1ccc(C(=O)N/C(=C\c2cn(C)c3ccccc23)C(=O)N2CCN(C)CC2)cc1 | -11.6% [at 46.1 µM] (inactive) | 
Cc1cc(-c2nnc(SCC(=O)Nc3ccc(F)cc3)n2N)n[nH]1 | 16.2% [at 46.1 µM] (inactive) | 
O=C(CSC(=S)N1CCOCC1)c1ccccc1 |  | 7.31 µM (active)
COc1ccc(-c2nn(-c3ccccc3)cc2/C=C\C(=O)N2CCOCC2)cc1[N+](=O)[O-] | 15.3% [at 46.1 µM] (inactive) | 
O=C(Nc1ccccc1Cl)/C(Cl)=C(\Cl)S(=O)c1ccccc1 (stereo unspecified) |  | 3.16 µM (active)
CN1CCN(CCNC(=O)Nc2ccccc2[N+](=O)[O-])CC1 | 26.4% [at 46.1 µM] (inactive) | 
O=C(CN1CCc2ccccc2C1)Nc1cccc(S(=O)(=O)N2CCOCC2)c1 | -29.4% (inactive) | 
COc1ccc(C(=O)NC2CCCc3c2cnn3-c2cccc(C)c2C)c(OC)n1 (stereo unspecified) |  | 0.708 µM (active)
O=C(NC1CCCC1)C(c1ccco1)N(C(=O)c1ccco1)c1ccc(F)cc1 (stereo unspecified) | -27.1% [at 46.1 µM] (inactive) | 
Cc1nn2c3cc(N4CCOCC4)ccc3nc2c2ccccc12 | -9.17% (inactive) | 
Cc1nc(-c2ccc([N+](=O)[O-])cc2)c(-c2ccccc2)o1 | -2.14% (inactive) | 
COc1ccc(-c2[nH]ncc2CN(C)Cc2cccnc2)c(F)c1 | -0.344% (inactive) | 
CCOC(=O)C1CCN(c2nc3ccccc3nc2[C@@H](C#N)C(=O)OC(C)C)CC1 | -13.5% [at 46.1 µM] (inactive) | 
CC(CC(=O)Nc1ccc(F)cc1F)S(=O)(=O)c1ccc2c(c1)NC(=O)CO2 (stereo unspecified) | -5.28% [at 46.1 µM] (inactive) | 
CCc1cc(C(=O)c2ccc(OC)cc2)c(NC(=O)CN2CCN(C)CC2)s1 |  | 3.55 µM (active)
CC(=O)c1cc2c(cc1NC(=O)CN1CCCCCC1)OCO2 | -27.1% [at 46.1 µM] (inactive) | 
CCN(CC(=O)Nc1cc(Cl)ccc1C)C(=O)CSCc1ccccc1 | -23.3% (inactive) | 
O=C1c2cccc3c([N+](=O)[O-])ccc(c23)C(=O)N1CC1CCCO1 (stereo unspecified) |  | 23.1 µM (active)
Cc1ccc(Nc2nnc(SC(C)C(=O)NC3CC3)s2)cc1 (stereo unspecified) | 11.7% (inactive) | 
COc1ccccc1N(CC(=O)Nc1ccccc1C(=O)N1CCCC1)S(C)(=O)=O |  | inactive
Cc1noc(/C=C/N(C)C)c1S(=O)(=O)N1CCCC(C(=O)Nc2cccc(F)c2)C1 (stereo unspecified) | -19.2% [at 46.1 µM] (inactive) | 
C/C(Cl)=C\Cn1c(Nc2cccc(C)c2)nc2c1c(=O)n(C)c(=O)n2C |  | 11.6 µM (active)

Compound | activity change, negative = inhibition | Potency
O=C(c1ccc(N2CCOCC2)c([N+](=O)[O-])c1)N1CCN(c2ccccc2F)CC1 | 14.8% (inactive) | 
Cc1ccc(S(=O)(=O)N(CC(=O)NCc2ccco2)c2ccccc2C)cc1 | 22.1% [at 46.1 µM] (inactive) | 
COc1cc(OC)cc(C(=O)Nc2nnc(SCC(=O)NCC3CCCO3)s2)c1 (stereo unspecified) | 29.5% (inactive) | 
CC(=O)OC[C@H]1O[C@H](CCO/N=C(\C)CCN2CCCCc3nc(C)c(C)cc32)C=C[C@@H]1OC(C)=O | 16.2% [at 14.2 µM] (inactive) | 
COc1ccc(N2CCN(S(=O)(=O)c3cc(Br)cnc3N)CC2)cc1 | 14.7% [at 46.1 µM] (inactive) | 
O=C(COc1ccc(Br)cc1F)NCC1(N2CCCCC2)CCCCC1 |  | 10 µM (active)
COc1ccc(Cc2nnc(N/N=C/c3ccccc3O)[nH]c2=O)cc1OC |  | 3.66 µM (active)
Cc1cccc(OCC(=O)Nc2ccc(C(=O)O)cc2NC(=O)COc2cccc(C)c2)c1 | -5.1% (inactive) | 
O=C(C/C(=N\O)c1ccccc1O)C(F)F | 1.48% (inactive) | 
CC(=O)OC1CCC2C3CCC4=C(CC(F)C(=O)C4)C3CCC12C (stereo unspecified) | -3.13% (inactive) | 
CCc1nnc(NC(=O)C2CCN(C(=O)c3ccccc3C)CC2)s1 | 4.28% (inactive) | 
Cc1ccc(CSCC(=O)N(C)CC(=O)Nc2cccc(F)c2)cc1 | -2.21% [at 46.1 µM] (inactive) | 
COC(=O)C1=C(C)NC(=S)NC1c1ccc(OCC(=O)N2CC(C)OC(C)C2)c(OC)c1 (stereo unspecified) | -7.83% (inactive) | 
Cc1ccc(/C=N/NC(=O)C2=NNC(c3ccccc3)(c3ccccc3)C2)c(O)c1 |  | 8.91 µM (active)
CCc1c(Nc2ccccc2Cl)nc(N)[nH]c1=O | -3.03% [at 46.1 µM] (inactive) | 
C/C(=N/OC(=O)c1ccc(Br)cc1)c1ccc(C)cc1 | -8.65% (inactive) | 
CC1CN(C(=O)CCC(=O)NCCCN2CCC(Cc3ccccc3)CC2)c2cc(Cl)ccc2O1 (stereo unspecified) |  | 11.2 µM (active)
CCSc1nsc(NC(=O)Nc2cccc(C(C)=O)c2)n1 |  | 10 µM (active)
O=C(/C=C/c1ccc(F)cc1)NCCNC(=O)/C=C/c1ccc(F)cc1 | -6.93% [at 46.1 µM] (inactive) | 
CCN(c1ccccc1)S(=O)(=O)c1cc(C(=O)NCc2ccccn2)ccc1C | 13.3% (inactive) | 
CCCN(CC1CC1)C(=O)COC(=O)c1ccc(C)cc1O | -16.7% (inactive) | 
Fc1ccc2[nH]c3c(N4CCN(Cc5ccc6c(c5)OCO6)CC4)ncnc3c2c1 |  | 8.91 µM (active)
